Measured values from PubChem BioAssay (NCI).
Values joined by “and” are separate entries in the source; they are usually repeats but may differ in a detail not shown here. Equal entries are not always repeated. The panel holds about 83,000 compounds, 20% with a hit somewhere; the sample as a whole holds those more often.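 The test compound was applied at a single concentration to cells in 96-well plates for 48 hours, and percent growth was recorded.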 Values without a mark were called inactive. Active and inactive are the calls of the source. Rule for the calls: active = growth percent below 10; inactive = the rest.

Test system: MDA-MB-468 breast
Assay: NCI-60 one-dose screen, 48 h (100 = growth as untreated, 0 = no growth, -100 = all killed)
Conditions: 10 µM unless noted

SMILES	growth
O=C/C=C/c1ccc([N+](=O)[O-])cc1	108%
O=C(Nc1ccc(C(=O)O)c(O)c1)c1ccccc1	105% and 104%
Cc1cc(N/N=C/c2nc(-c3ccc(Br)cc3)oc2C)c2cc(Cl)ccc2n1	25.8%
C=C1C(=O)O[C@H]2[C@H]1CC/C(Cn1cc(-c3cccc(Cl)c3)nn1)=C\CC[C@@]1(C)O[C@@H]21	-66.1% (active)
COc1ccc(CN2CCc3c(Cl)nc(N)nc3C2=O)c(OC)c1	12% [100 µM]
CN1CCc2c(c3ccccc3c3ccccc23)C1	30.7%
COC12C=C/C(=C(/C(=O)OCc3ccncc3)C(=O)CCCCCCCCC3(OC)C=C/C(=C(/C(=O)OCc4ccncc4)C(=O)CCCCCCCC1)O3)O2	-39% (active)
CCOc1ccc(NC(=O)c2ccccc2-c2ccccc2C(=O)O)cc1	101%
COc1ccc(/C=N/NC(=O)c2[nH]c3ccc(Br)cc3c2-c2ccccc2)s1	-24% (active)
O=C(Oc1ccccc1)c1cc(O)c(O)c(O)c1	71.7%
CN(C)CCNC(=O)c1ccc(-c2nc3ccc4[nH]ncc4c3c3c2C2CCC3C2)cc1 (configuration not stated)	16.2%
C=C1C(=O)O[C@H]2[C@H]1CC/C(COC(=O)NCc1ccc(Cn3c(=O)sn(CCCI)c3=O)cc1)=C\CC[C@@]1(C)O[C@@H]21	-28.8% (active)
CC/C(=C(/CC)c1ccc(O)cc1)c1ccc(O)cc1	35.2%
Cc1sc2ncn(CC(=O)Nc3ccc(S(N)(=O)=O)cc3)c(=O)c2c1C	104%
O=C(Nc1nc(-c2ccccc2Cl)cs1)c1cc(-c2ccc(Br)cc2)nc2ccccc12	5% (active)
CC1SC(c2ccc(Cl)cc2)N(CCc2cccs2)C1=O (configuration not stated)	-38.4% (active)
CCCCOc1nc2ccccc2cc1/C=C/c1cc(/C=C/c2cc3ccccc3nc2OCCCC)n(-c2ccccc2)n1	104%
NS(=O)(=O)Oc1ccc(NC(=O)C23CC4CC(CC(C4)C2)C3)cc1Cl	103%
C/C(=N\N=C(/C)c1cccc([N+](=O)[O-])c1)c1cccc([N+](=O)[O-])c1	86.1%
Cc1ccccc1CNc1ncnc2[nH]ncc12	87.7%
FC(F)(F)c1cc(-c2nnc3n2N=C(Cl)CS3)cc(C(F)(F)F)c1	84.4%

SMILES	growth
C/C(=C(/c1ccc(Cl)cc1)c1ccc(OCCN2CCCC2)cc1)c1ccccc1	62.4%
CCCCS(=O)(=O)c1cc(Nc2ccc(O)c3c2C(=O)c2ccccc2C3=O)ccc1C	76.4%
N#C/C(=C\NC(=S)N=Nc1c(O)[nH]c2ccccc12)c1nc2ccccc2s1	79.8%
O=C1C=C(Nc2ccc([N+](=O)[O-])cc2)c2ccccc2C1=O	41.1%
CC1(C)C(=O)/C(=C\c2ccc(C(F)(F)F)cc2)C[C@]2(C)[C@H]3CC[C@@H]4[C@H]5[C@H](C(=O)/C=C/c6ccc(C(F)(F)F)cc6)CC[C@]5(CO)CC[C@@]4(C)[C@]3(C)CC[C@@H]12	104%
COc1cc(OC)cc(C2CC(=O)Nc3c2c(C)nn3-c2nc3ccccc3[nH]2)c1 (configuration not stated)	46.6%
COc1ccc(OC)c(-c2c(C#N)c(-c3ccco3)nc3c2c(-c2ccccc2)nn3-c2ccccc2)c1	98.4%
COC(=O)[C@H](C)NC(=O)[C@@H](OC)[C@@H]1Cc2cc3cc(OC4CC(OC5CC(O)C(O)C(C)O5)C(O)C(C)O4)c(C)c(O)c3c(O)c2C(=O)[C@H]1OC1CC(OC2CC(OC3CC(C)(O)C(O)C(C)O3)C(O)C(C)O2)C(O)C(C)O1 (some centres not stated)	-36.2% (active)
CCOC(=O)c1cc(-c2cccnc2)nc2c(Cl)cc(Cl)cc12	117%
CCCCCCCCn1ccc2cc(NC(=O)Cn3cc(CN4CCC(C)CC4)nn3)ccc21	-52.9% (active)
Cc1noc(C)c1-c1ccc2nc(NC(=O)[C@H]3CCN(C#N)C3)cn2c1	57.3%
COc1cc(/C=N/NC(=O)c2ccc(C)nc2)cc(OC)c1OC	98.5%
COc1cc(C2CC(=O)Nc3c2c(C)nn3-c2nc3ccccc3[nH]2)cc(OC)c1OC (configuration not stated)	96.9%
Cc1ccc(/C(C#N)=C/c2ccc3c(c2)OCO3)cc1	43.9%
C=C(C)[C@@H]1CC[C@]2(CO)CC[C@]3(C)[C@H](CC[C@@H]4[C@@]5(C)CCCNC(C)(C)[C@@H]5CC[C@]43C)[C@@H]12	11.7%
N#CC1C(C#N)C(C(=O)c2ccc(Br)cc2)N2c3ccccc3C=CC12 (configuration not stated)	-7.38% (active)
C#Cc1cccc(Nc2nc3ccc([N+](=O)[O-])cc3nc2Nc2cccc(C#C)c2)c1	-45.9% (active)
COc1ccc(C2CC(c3ccc(OC)cc3OC)=NN2c2ccc(S(N)(=O)=O)cc2)cc1 (configuration not stated)	64.8%
CC(=O)Nc1c(Cl)cc2c(c1Cl)Cc1ccccc1-2	70.6%
COc1ccc(/C=N/OCC(O)CNCc2ccccc2)cc1OC1CCCC1 (configuration not stated)	99.2%
O=C(CSc1nccc(Nc2ccc(S(=O)(=O)Nc3nccs3)cc2)n1)c1ccc(F)cc1	98.6%

SMILES	growth
CC[C@H](CC[C@@H](C)[C@H]1CC[C@H]2[C@@H]3CC=C4C[C@@H](OCCc5nn[nH]n5)CC[C@]4(C)[C@H]3CC[C@]12C)C(C)C	118%
CC(=O)c1cccs1	105%
CC(C)N1CN2C(=S)NC3C2N(C1)C(=S)N3C (configuration not stated)	101%
Cc1ccc(-c2nc(N3CCN(C(=O)c4ccc(OC(F)(F)F)cc4)CC3)c3ccccc3n2)cc1	93.8%
CNc1ccccc1C(=O)N/N=C/C=C/c1ccccc1	19.8%
Cn1cc(-c2nnc(-c3ccccc3)s2)c2cc(Br)cnc21	59.4%
Cn1cc(C(=O)c2nc(-c3c[nH]c4ccccc34)no2)c2ccccc21	-4.38% (active)
CC(C)NCC(O)COc1ccc(CC(N)=O)cc1 (configuration not stated)	102%
Cn1c2nc3ccccc3c-2cc2ccccc21	41.3%
C/C=C\COc1cc(C)c(Cl)cc1Cl	91.5%
COc1ccc(CCN2C(=O)/C(=C/c3ccc(C4Oc5ccccc5C5CC(c6cccc(OC)c6)=NN54)cc3)SC2=S)cc1 (configuration not stated)	107%
Cc1ccc(C(=O)/C(=C/c2ccc([N+](=O)[O-])cc2)SCc2ccc(Cl)cc2)cc1	72.9%
c1cc2nc(-c3cn[nH]c3)c3c(c2cc1-c1cn[nH]c1)C1CCC3C1 (configuration not stated)	78.9%
COc1ccc(Nc2ccc3ccccc3c2)cc1	-2.03% (active)
C=C1C(=O)O[C@H]2[C@H]1CC/C(COC(=O)NCCc1c[nH]c3ccc(OC)cc13)=C\CC[C@@]1(C)O[C@@H]21	-44.9% (active)
CC(=O)Oc1cc(C(C)C)c(OCCN(C)C)cc1C	110% and 104%
O=C(Cn1nc(-c2cccc3ccccc23)ccc1=O)NCc1cccc(Cl)c1	12.8% [50 µM]
NS(=O)(=O)c1ccc(Nc2nc(N/N=C/c3ccc([N+](=O)[O-])cc3)nc(Nc3ccccc3)n2)cc1	1.11% (active)
O=C(Cn1c[n+](CC(=O)c2ccc([N+](=O)[O-])cc2)c2ccccc21)Nc1cccc2cccnc12	9.02% (active)
CC(C)N1CCN(Cc2ccc3c(NNC(=O)c4ccccc4)nc4cc(F)ccc4n23)CC1	-14.3% (active)
C=C(C)[C@@H]1CC[C@]2(C(=O)O)CC[C@]3(C)[C@H](CC[C@@H]4[C@@]5(C)CCC(N)C(C)(C)[C@@H]5CC[C@]43C)[C@@H]12 (some centres not stated)	-23.2% (active)

SMILES	growth
CCc1ccc(OCc2ccccc2C(=O)Nc2ccc3nc(C)cc(N)c3c2)cc1	-58.4% (active)
COC(=O)/C=C1\SC(=Nc2ccc(F)cc2)N(CCc2c[nH]c3ccccc23)C1=O	125%
COc1ccc2ncccc2c1Cc1c(OC)ccc2ncccc12	8.37% (active)
COc1cccc(N2CCN(C3=C(Cl)C(=O)c4ncccc4C3=O)CC2)c1	-63.6% (active)
Cc1cc(O)c(C(C)C)cc1N	8.67% (active) and -40.1% (active)
COc1cc(/C=C/C(=O)/C=C/c2cc(OC)c3c(c2OC)OCO3)c(OC)c2c1OCO2	23.1%
NNc1ncccn1	102%
O=C(CN1C(=O)NC2NC(=O)NC21)N/N=C/c1cccc([N+](=O)[O-])c1 (configuration not stated)	97.6%
COc1ccc(C(C)C=O)cc1 (configuration not stated)	134%
COc1cc(-c2nc(NC(C)=O)sc2-c2ccnc(NCCNS(=O)(=O)c3ccccc3)n2)ccc1Cl	20.8%
COc1ccc(C(=O)N2NC(=O)/C(=C/c3cn(-c4ccccc4)nc3-c3ccccc3)N=C2c2ccccc2)cc1	95.7%
CCOC(=O)c1c(NC(=O)c2ccc(C(C)(C)C)cc2)sc2cc(O)ccc12	87.9%
COc1cc(NC(=O)SC2=NCCS2)cc(OC)c1	93.3%
N#Cc1c(-c2ccccc2)[nH]c2ncc(-c3ccccc3)n2c1=O	91.8%
Cc1ccc(N=Nc2c(N)nc(N)[nH]c2=O)cc1C	84.5%
CCOC(=O)c1c(Cl)c2c(n1Cc1ccc(OC)cc1)-c1oncc1CCC2	101%
CC1(C)CC(=O)C2=C(C1)Nc1cc3c(cc1C2c1ccc(F)cc1)OCO3 (configuration not stated)	71.4%
CCC(C)(O)Cc1ccc(Cl)cc1 (configuration not stated)	101%
NS(=O)(=O)c1ccc(Nc2nc(N/N=C/c3ccc(Cl)cc3)nc(Nc3ccccc3)n2)cc1	66.6%
